# CBX7 AlphaScr: CBX7 inhibition, primary AlphaScreen; normalised signal (fraction of DMSO) (concentration not given with the values); AlphaScreen His6-CBX7 / biotin-H3K27me3 peptide binding; active compounds read low; 66,000 compounds, 1.1% hits; in the data active = normalised signal below about 0.5
# Target sequence (O95931 whole entry, looked up): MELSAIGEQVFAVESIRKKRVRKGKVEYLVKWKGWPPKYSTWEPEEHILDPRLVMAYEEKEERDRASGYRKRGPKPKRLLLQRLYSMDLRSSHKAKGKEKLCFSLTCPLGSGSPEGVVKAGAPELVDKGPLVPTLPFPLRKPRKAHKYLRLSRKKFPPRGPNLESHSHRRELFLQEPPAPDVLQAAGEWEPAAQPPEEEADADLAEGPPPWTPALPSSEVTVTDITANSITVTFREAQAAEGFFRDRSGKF
# Hits are given with their value; i = inactive. This excerpt belongs to a sample that is enriched for hits.
SMILES,CBX7 AlphaScr
COc1ccc(OCC(O)CN2CCCCC2)cc1 (stereo not drawn),i
O=C(NCc1ccc2c(c1)OCO2)c1cc(-c2ccc(Br)s2)nc2ccccc12,i
O=C1CC(c2ccc(F)cc2)Sc2ccccc2N1 (stereo not drawn),i
O=C(Nc1ccc2oc(-c3ccccc3Cl)nc2c1)c1cncc(Br)c1,i
CCc1ccc(OCC(=O)Nc2ccc3oc(-c4ccncc4)nc3c2)cc1,i
Fc1ccc(-c2nc(-c3ccccc3)c(-c3cccs3)[nH]2)cc1,i
O=C(Nc1nccs1)c1cccc(N2C(=O)c3ccccc3C2=O)c1,i
CCOC(=O)N1CCC(Nc2c(NCc3ccc(N(C)C)cc3)c(=O)c2=O)CC1,i
Cc1c(C(=O)NCc2ccccn2)oc2ccc(S(=O)(=O)N3CCC4(CC3)OCCO4)cc12,0.434
COc1ccc(Nc2nc(-c3ccc(Cl)cc3)cs2)cc1,i
CCOC(=O)N1CCc2c(sc(NCc3cccs3)c2C(=O)Nc2cc(OC)ccc2OC)C1,0.47
CC(C)CSc1oc(-c2ccccc2)nc1S(=O)(=O)c1ccc(Cl)cc1,i
COc1ccc(CN2C(=O)N(c3ccc(F)cc3)C(=O)C2CC(=O)Nc2ccc(Cl)cc2)cc1 (stereo not drawn),i
COc1ccc(N2CCC(CNC(=O)Nc3ccccc3)C2)cc1 (stereo not drawn),i
Cc1ccc(-c2nc(C(=O)NC3CCCCC3)c(C)o2)cc1,i
Cc1nc2ccc(S(=O)(=O)NC(CC(C)C)C(=O)N3CCN(c4ccccc4)CC3)cc2s1 (stereo not drawn),i
CCCn1cnc2cc(NCc3cccc(OC)c3O)ccc21,i
Cc1cccc(N2CCN(C(=O)c3cnn(-c4ccccc4)c3-n3cccc3)CC2C)c1 (stereo not drawn),i
CCN(CC)CCn1c(=N)n(CC(O)COc2ccccc2OC)c2ccccc21 (stereo not drawn),i
CN(C)c1ccc(Nc2nc(-c3ccccc3)cs2)cc1,0.337
COc1ccc(-c2nc3sccn3c2Nc2ccc3c(c2)OCO3)cc1,0.47
CN1CCN(CCCNC(=O)CC(C(=O)N2CCc3ccccc32)n2ccnc2)CC1 (stereo not drawn),i
O=C(Nc1ccc2nc(-c3ccc(Cl)cc3)[nH]c2c1)C1CCCCC1,i
Cc1oc(-c2ccc(Cl)cc2)nc1CSCC(=O)NCCCOC(C)C,i
COc1ccc(CCNc2nc(C)nc3sc(C)c(C)c23)cc1OC,i
SMILES,CBX7 AlphaScr
Clc1ccc(-c2nnc(SCc3ccc(Br)cc3)o2)c(Cl)c1,i
Cc1ccc(C(=O)Nc2ccccc2NC(=O)c2c(-c3ccccc3Cl)noc2C)cc1,i
COc1ccc(C(=O)Nc2nnc(-c3cccc(C)c3)o2)cc1OC,0.0175
COc1ccc(OC)c(C2C(=O)N(C3CCC(C)CC3)CC(=O)N2CCC2=CCCCC2)c1 (stereo not drawn),i
COc1cccc(-c2nc(-c3cccs3)c(-c3cccs3)[nH]2)c1,i
CC(C)COc1ccc2c(c1)c1c(n2C)C(O)CCC1 (stereo not drawn),i
CC(=O)N1CCN(CC(O)COc2ccc(Br)cc2)CC1 (stereo not drawn),0.46
Oc1c(C(Nc2ccccc2)c2ccccc2)ccc2cccnc12 (stereo not drawn),0.24
CCc1ccc(-c2nc(CN3CCCC(C(=O)NC4CCCCCCC4)C3)c(C)o2)cc1 (stereo not drawn),i
Cc1ccn2c(NC3CCCC3)c(-c3ccccn3)nc2c1,0.431
CN(C(=O)c1cc2c(s1)-c1ccccc1OC2)c1ccc(Br)cc1,i
COC(=O)c1c[nH]n2c(NC3CCCC3)c(-c3ccc(OC)cc3)nc12,0.111
O=C1CN(C(=O)COc2ccccc2)C(c2ccccc2)c2cc(Br)ccc2N1 (stereo not drawn),0.48
CC(C)n1cnc2cc(NCc3ccc(Br)cc3)ccc21,0.378
COc1ccc(CCNC(=O)CCc2nc3sc4c(c3c(=O)[nH]2)CCCC4)cc1OC,i
Cc1nc2c(C(=O)NCc3cccnc3)cnn2c(C)c1Cc1c(F)cccc1Cl,i
COCCN(CCOC)S(=O)(=O)c1ccc(C(=O)Nc2nnc(-c3ccc(OC)cc3)o2)cc1,i
COc1ccc(CNc2cc(C)nc3c(-c4ccc(OC)c(OC)c4)c(C)nn23)cc1,i
COC(=O)c1c[nH]n2c(NC3CCCC3)c(-c3cccc(Br)c3)nc12,i
Cc1ccc(Cl)cc1NC(=O)C1=CCN(S(=O)(=O)c2ccc(F)cc2)CC1,i
Cc1ccc(N2C(=O)CSC2c2ccccc2)cc1Cl (stereo not drawn),i
COc1ccc(-c2nc(Nc3ccc(C)cc3)c3ccccc3n2)cc1OC,i
CCOC(=O)N1CCC(N2C(=O)c3ccc(C(=O)Nc4cc(F)ccc4F)cc3C2=O)CC1,i
Cc1ccc(C(NC(=O)CC(C)C)c2ccc3cccnc3c2O)cc1 (stereo not drawn),i
COc1ccc(-c2csc(Nc3cccc(C(F)(F)F)c3)n2)cc1F,i
SMILES,CBX7 AlphaScr
Cc1ccc(CNC(=O)c2cc(-c3ccccn3)nc3ccccc23)cc1,i
CCC(=O)N1CCc2cc(S(=O)(=O)Nc3cc(C)cc(C)c3)ccc21,i
CCCN1CCN(CCCNC(=O)C2CCCN(c3nc4ccc(OCC)cc4s3)C2)CC1 (stereo not drawn),i
Clc1ccc(-c2csc(Nc3ccccc3)n2)cc1Cl,i
Cc1nn2c(C(F)(F)F)c3c(nc2c1-c1ccc(Cl)cc1)CCCC3,i
Cn1nc(-c2ccc(Cl)cc2)c2cc(C(=O)Nc3ccc(F)cc3)sc21,i
COCCN(CCOC)S(=O)(=O)c1ccc(C(=O)Nc2nnc(-c3ccccc3Cl)o2)cc1,0.27
O=C1CN(C(=O)COc2ccccc2)C(c2ccccc2)c2cc(F)ccc2N1 (stereo not drawn),i
COc1ccc(-c2nnc(NC(=O)c3ccc(S(=O)(=O)N4CC(C)CC(C)C4)cc3)o2)cc1 (stereo not drawn),i
Cc1onc(-c2c(Cl)cccc2Cl)c1C(=O)NCC1CCCO1 (stereo not drawn),i
CCCc1nc2ccccc2n1CC(O)COc1c(C)cc(C)cc1C (stereo not drawn),i
CCc1ccc(CNc2ccc3c(c2)ncn3C)cc1,i
CCn1c(SCC(=O)Nc2cc(C)cc(C)c2)nnc1-c1c[nH]c2ccccc12,i
CCCCN(CCCC)S(=O)(=O)c1ccc(C(=O)Nc2nnc(-c3cccs3)o2)cc1,i
Cc1ccc(OCCN2CCN(c3ccc(C)c(C)c3)CC2)cc1,0.4
Cc1cc2ncn(CC(O)COCc3ccccc3)c2cc1C (stereo not drawn),0.0512
Cc1ccccc1NC(=O)c1cc2c(s1)-c1ccccc1OC2,i
CC(C)(C)n1cnc2cc(NCc3ccncc3)ccc21,i
Oc1ccc(-c2nc(-c3ccccc3)c(-c3cccs3)[nH]2)cc1,0.467
COCc1nc2ccccc2n1CCOc1ccc(C)cc1,i
CCOc1ccc(CCNC(=O)CCCc2cn(C)c3ccccc23)cc1OCC,i
COCCN(CCOC)S(=O)(=O)c1ccc(C(=O)Nc2nnc(C3CC3)o2)cc1,i
CCC1Oc2ccccc2N(CC(=O)NCc2ccccc2Cl)C1=O (stereo not drawn),i
COc1ccc(CNC(=O)c2ccc3c(=O)n4c(nc3c2)CCCCC4)cc1,i
CCOC(=O)c1ccc(NC(=O)c2cccc3c2C(=O)N(Cc2cccnc2)C3)cc1,i
SMILES,CBX7 AlphaScr
CCOC(=O)C1CCCN(C(=O)CCC(=O)Nc2ccc3nc(N4CCC(C)CC4)cc(C)c3c2)C1 (stereo not drawn),i
Cc1ccc(S(=O)(=O)C2(C(=O)Nc3ccccc3C)CC2)cc1,i
COc1ccccc1Nc1cc(C(=O)N2CCN(Cc3ccccc3)CC2)c2ccccc2n1,i
Cc1oc(-c2ccccc2F)nc1CN1CCCC(C(=O)NCc2ccc(Cl)cc2)C1 (stereo not drawn),i
COCCCNC(=O)C1CCN(Cc2nc(-c3cccc(Cl)c3)oc2C)CC1,i
COc1ccc(Nc2nc(N3CCCC3)c3ccccc3n2)cc1,0.49
Cc1ccc(-n2nnnc2SCc2ccccc2Br)cc1C,i

# Screening results deposited in PubChem BioAssay by Bradner/Qi Labs at DFCI.
